Measurements reported in PubChem BioAssay AID1671188 (National Center for Advancing Translational Sciences (NCATS), 2021).
Where “and” joins values, the source holds several entries; their conditions need not be identical. Equal values may be shown once. About 250 (0.25%) of roughly 100,000 compounds were called active. Where a call stands in place of a potency, no number is given. About 7% were inconclusive and are not listed. The call rests on the fitted dose curve; in most records, active means well fitted inhibition curve with a large enough effect; inconclusive means small, poorly fitted or top-dose-only effect; inactive means flat fitted curve, though single readings scatter. The sample as a whole holds a higher share of actives than the screen did. Where a structure was tested more than once in an assay, its records may differ in their call.

biological target: Alanine aminotransferase 2 (Homo sapiens) (UniProt Q8TD30); assay: Primary qHTS assay for inhibitors of Glutamate pyruvate transaminase 2 (GPT2); conditions: Recombinant GPT2, coupled pyruvate oxidase/HRP Amplex Red fluorescence; series mostly up to 57.7 µM; further: nearly all actives have a fitted effect of over 60% in size
Protocol: Assay Provider: Zhenghe John Wang Ph.D.
Case Western Reserve University, Cleveland OH
Glutamate pyruvate transaminase 2 (GPT2) catalyzes the reversible transamination of glutamate and pyruvate to provide a-ketoglutarate and alanine. We have optimized an assay for GPT2 enzymatic activity that couples pyruvate formation to detection of fluorescence using an established pyruvate oxidase/horseradish peroxidase / Amplex Red system.
Screening conditions were 250uM a-KG, 2mM L-alanine, and 10ng/uL GPT2 in […] of solution; 10uL of Amplex reaction mix (outlined below) were added so that final concentrations of Amplex reagents in 50uL were 0.2mM ThPP, 0.2U/mL PO and HRP, and 50uM Amplex.
NOTE: The volume of GPT2 in the system depends on the activity of it. The activity is different every batch. You need to test the activity before the assay. For full plate assay with automation, plate 20uL of GPT2 buffer to pin into, then add 10uL of GPT2 dilution followed immediately by 10uL of substrate dilution. 2 Columns of the plate were devoted to GPT2 buffer ([…] PH7.5, 0.0001% Tween) + 50uM AOA (known GPT2 inhibitor) to serve as a positive control. Complete the assay as normal. Amplex-red buffer: […] PH7.5, 1 mM EDTA, 1 mM MgCl2.
1. Combine a-KG and L-alanine at desired concentrations and incubate for at least 10 minutes at 37C. Stocks of L-alanine and a-KG are diluted in distilled water. However, the stocks were diluted in GPT2 buffer for the assay.
2. Prepare GPT2 dilution at the desired concentration in GPT2 buffer.
3. Plate 40uL of GPT2 dilution with 40uL of substrate dilution and let incubate for 30 minutes at room temperature.
4. Add 20uL of Amplex reaction mix prepared as follows: 1.5uL 200U/mL Horseradish Peroxidase, 200mM Thiamine Pyrophosphate, 200U/mL Pyruvate Oxidase; 7.5uL 10mM Amplex Red; 288uL Amplex Buffer.
5. Incubate for 30 minutes at room temperature in the dark, then image using AM_Amplex_Fluorescence on plate reader nearest the window.
Potency means the concentration at half of the fitted maximal effect.

Sequence of Alanine aminotransferase 2 (Homo sapiens) (Q8TD30 whole entry, looked up): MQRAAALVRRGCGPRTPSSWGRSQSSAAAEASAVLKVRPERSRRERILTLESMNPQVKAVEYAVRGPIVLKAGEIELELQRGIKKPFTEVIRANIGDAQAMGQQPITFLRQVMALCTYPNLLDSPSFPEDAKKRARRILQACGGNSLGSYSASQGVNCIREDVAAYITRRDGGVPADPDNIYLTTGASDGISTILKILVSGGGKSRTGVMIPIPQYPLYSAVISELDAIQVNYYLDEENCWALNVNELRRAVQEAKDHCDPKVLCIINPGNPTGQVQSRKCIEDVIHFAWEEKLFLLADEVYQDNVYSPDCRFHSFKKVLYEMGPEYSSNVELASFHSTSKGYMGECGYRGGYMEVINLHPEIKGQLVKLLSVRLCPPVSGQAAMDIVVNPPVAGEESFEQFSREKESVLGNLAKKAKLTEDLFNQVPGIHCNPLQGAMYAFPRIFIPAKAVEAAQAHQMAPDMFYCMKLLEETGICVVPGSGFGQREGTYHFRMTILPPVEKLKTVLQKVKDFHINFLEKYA

Row | SMILES | Potency | activity change, negative = inhibition
1 | Cc1ccc(C(=O)N2C[C@@H](Oc3ccccc3)C[C@H]2C(=O)N2CCCC2)cn1 | inactive | 
2 | COc1ccc(NC(=O)N2CCC(O)(c3csc(CN4CCc5ccccc5C4)n3)CC2)cc1 | inactive | 
3 | COc1cccc(-c2ccc(C(=O)N3CCC(NC(=O)Cc4ccc(F)cc4)CC3)cc2)c1 | inactive | 
4 | O=C(NCc1cccc(Cl)c1)c1ccc2nnc(Cc3ccc(Cl)cc3)n2c1 | inactive | 
5 | O=C(NCCc1ccccc1F)c1cn2cc(-c3cccc(C(F)(F)F)c3)sc2n1 | inactive | 
6 | OCC1(CN2CCCC2)CCN(Cc2ccc(OC(F)(F)F)cc2)CC1 | inactive | 
7 | CC(=O)N1CC2(CCN(Cc3cccnc3)CC2)Cc2ccccc21 | inactive | 
8 | O=C(c1ccc2c(c1)CCCO2)N1CCCn2nc(C(O)C3CCC3)cc2C1 (configuration not stated) | inactive | 
9 | O=C(Cc1ccc(F)cc1)N1CCC(C(=O)N2CCC(c3nc4ncccc4[nH]3)CC2)C1 (configuration not stated) | inactive | 
10 | CN1C[C@@H](C(=O)Nc2ccccc2)[C@H](C2CCNCC2)C1 | inactive | 
11 | COc1ccc(CN2CCn3c(nn(-c4ccncc4)c3=O)C2)cc1 | inactive | 
12 | COC(=O)c1cccc(NC(=S)N[C@H]2CO[C@H]3[C@@H]2OC[C@H]3OC(=O)Nc2ccc(Oc3ccccc3)cc2)c1 | inactive | 
13 | CCOc1ccc(CCCC(=O)N2CC[C@@](C)(O)[C@@H](O)C2)cc1C | inactive | 
14 | C=CCNC(=O)C1N(C(C)C)C(=O)C12CCCC2 (configuration not stated) | inactive | 
15 | O=C1NCCOCCN(S(=O)(=O)c2cccs2)[C@@H]2CCCC[C@H]12 | inactive | 
16 | O=C1NC2(Cc3ccccc31)CN(Cc1ccc(F)cc1)C2 | inactive | 
17 | CN(C)[C@H]1CCCCN(CC2CCC(N)CC2)C1 (some centres not stated) | inactive | 
18 | Cc1ccc(C(=O)N2CCCC(c3nc(-c4ccccc4)no3)CCNC(=O)CC2)cn1 (configuration not stated) | inactive | 
19 | COCCOc1ccnc(-c2noc([C@@H]3CCCN3Cc3ccc(Cl)cc3)n2)c1 | inactive | 
20 | Cc1noc(C)c1CCCNC(=O)c1ccc(N(C)C2CCOC2)nc1 (configuration not stated) | inactive | 
21 | c1ccc2c(c1)CNC1(CCN(Cc3cccc4ccccc34)CC1)CO2 | inactive | 
22 | COc1ccc(CC(=O)N2CCN(C(=O)c3nc4cccnc4n(Cc4ccc(OC)cc4)c3=O)CC2)cc1 | inactive | 
23 | COc1cccc(-c2ccc(CN3CCCC3C(=O)NCc3ccccc3Cl)cc2)c1 (configuration not stated) | inactive | 
24 | COc1ccc(C(=O)N2CCCC(CO)CCNC(=O)CC2)c(OC)n1 (configuration not stated) | inactive | 
25 | CCC(=O)Nc1cc(C(=O)NCc2ccc(N3CCOCC3)cc2)c2ccc(C)nc2c1 | inactive | 

Row | SMILES | Potency | activity change, negative = inhibition
26 | O=C(NCC(F)(F)F)c1nc2cccnc2n(CCc2ccccc2)c1=O | inactive | 
27 | Cc1cc2nc3n(c(=O)c2n1CC(=O)Nc1ccc2c(c1)OCO2)CCCCC3 | inactive | 
28 | CCCNC(=O)N1CCn2nnc(CCC(=O)N3CCOCC3)c2C1 | inactive | 
29 | COCc1cc(C[C@@H]2C[C@H](NC(=O)Nc3ccccc3)C2(C)C)no1 | inactive | 
30 | COCCN1C[C@H]2CN(C(=O)c3ccc(C(F)(F)F)cc3)CCN2C1=O | inactive | 
31 | O=C(NCC1CCCO1)c1csc(N2CCN(c3ccccc3F)CC2)n1 (configuration not stated) | inactive | 
32 | Cc1ccncc1C(=O)N1CCC(Cn2c(C)cnc2-c2cccnc2)CC1 | inactive | 
33 | O=C(c1ccc(C(F)(F)F)cc1)N1CCN(c2ccnc3ccnn23)CC1 | inactive | 
34 | O=C(c1cnccn1)N1CCC(N2C(=O)C(OCC3CC3)C23CCOCC3)CC1 (configuration not stated) | inactive | 
35 | Cc1cc(C)c(C(=O)N2CCOC(Cc3ccc(F)cc3)C2)o1 (configuration not stated) | inactive | 
36 | CC1(C(=O)N2CCN(c3ccccn3)CC2)CCCc2cnc(Nc3cccnc3)nc21 (configuration not stated) | inactive | 
37 | COc1ccccc1CN1CC[C@@H](CO)N(C)c2ncccc2C1 | inactive | 
38 | O=C(NCCn1ccc2ccc(Cl)cc21)C1CC(=O)N(c2n[nH]c3ccccc23)C1 (configuration not stated) | inactive | 
39 | Cc1nc(C)c(C)c(N2CCCC(c3nccn3Cc3ccccc3)C2)n1 (configuration not stated) | inactive | 
40 | CC(C)c1ccc(CN2CCC3(CC2)COCCN3C(=O)c2ccc3[nH]ncc3c2)cc1 | inactive | 
41 | COc1cc2c(cc1OC)C(CNC(=O)c1cccc(Cl)c1)N(C(=O)Nc1ccccc1)CC2 (configuration not stated) | inactive | 
42 | C=CCn1cc2c3c(cccc31)[C@H](CC(C)C)N[C@H](C(=O)NCC1CC1)C2 |  | -3.39% [at 88.5 µM] (inactive)
43 | Cc1cc(Nc2cc(N3CCN(C)CC3)nc(Sc3ccc(NC(=O)C4CC4)cc3)n2)n[nH]1 | inactive and 27.3 µM (active) | 
44 | COc1ccc(-n2cccn2)c(CN2CCC3(CCNC(=O)CC3)CC2)c1 | inactive | 
45 | O=C(CCn1cnnn1)N1CCC(N2C(=O)C3(CCCC3)C2c2ccccc2)CC1 (configuration not stated) | inactive | 
46 | Cc1ccc(C(=O)Nc2ccc(C(O)[C@H]3COCC(=O)N3Cc3ccccc3F)cc2)cc1 (some centres not stated) | inactive | 
47 | CCOC(=O)C(C)Oc1cccn2c(=O)c(-c3cc(C)n(-c4cccc(F)c4)n3)c(C)nc12 (configuration not stated) | inactive | 
48 | c1ccc2c(CN3CCC[C@H]3c3nc(-c4ccnc(N5CCOCC5)c4)no3)c[nH]c2c1 | inactive | 
49 | Cc1cc2ncc(C(=O)NCC3CC3)cn2n1 | inactive | 
50 | CC[C@H]1CN(S(=O)(=O)c2ccc(OC)cc2)CC[C@H]1CC(=O)Nc1ccccc1 |  | -8.11% [at 88.5 µM] (inactive)

Row | SMILES | Potency | activity change, negative = inhibition
51 | Cc1noc(C)c1-c1cc2c(cc(C)n2C)c(NCCCn2ccnc2)n1 | inactive | 
52 | O=C(c1ccc(F)cc1)N1CCCC(C(=O)N2CCCC2c2nc3ccncc3[nH]2)C1 (configuration not stated) | inactive | 
53 | Cc1cccc(-c2cccc(CN3CCC(NC(=O)Cc4ccc(F)cc4)CC3)c2)c1 | inactive | 
54 | COc1cccc(N2C(=O)NC(=NC3CCCCC3)C23CCN(CC2CCCCC2)CC3)c1 | inactive | 
55 | CNC(=O)c1ccccc1Nc1nc(Nc2ccc3c(c2OC)CCC[C@@H](N2CCN(CCO)CC2)C3)ncc1Cl | inactive | 
56 | O=C(CC1CCN(C(=O)c2ccco2)C1)N1CCOCC1 (configuration not stated) | inactive | 
57 | CCOC(=O)C1CCN(C(=O)c2nc3sccn3c2-c2ccc(OC)cc2)CC1 | inactive | 
58 | Cc1cc(Cl)ccc1S(=O)(=O)N1CCn2c(nn(CC3CC3)c2=O)C1 | inactive | 
59 | Cc1nc(C)c(C(=O)N2CCc3nnc([C@@H]4C[C@@H](O)CN4C(C)C)n3CC2)s1 | inactive | 
60 | O=C1CC(c2noc(-c3cc(Cl)ccc3F)n2)CN1c1ccc(F)cc1 (configuration not stated) | inactive | 
61 | O=C(Nc1cccc(F)c1)N1CCC2(CC1)SCC(=O)N2Cc1ccco1 | inactive | 
62 | CC(=O)N[C@H]1CN(c2cncc(C(=O)N3CCCC3)n2)C[C@@H]1C1CC1 | inactive | 
63 | Cc1nc(-c2c3n(c(=O)n(Cc4ccc(F)c(F)c4)c2=O)CCCC3)no1 | inactive | 
64 | COc1ccccc1Cn1c(=O)c(C(=O)NCc2ccc(F)cc2)nc2cccnc21 | inactive | 
65 | COCCN1C(=O)CCC2(CNC(=O)c3ccncc3)CCC=C12 (configuration not stated) | inactive | 
66 | O=C(c1ccccc1Cl)N1CCC2(CC1)NC(=O)N(c1cccc(Cl)c1)N2 | inactive | 
67 | Cc1noc(C)c1S(=O)(=O)N1CCC(c2noc(-c3ccncc3)n2)C1 (configuration not stated) | inactive | 
68 | O=C(NCc1cccnc1)[C@@H]1C[C@@H](O)CN1C1CCN(C(=O)C2(c3ccccc3)CC2)CC1 | inactive | 
69 | O=C1NC(C(=O)NCc2ccccn2)Cn2cccc21 (configuration not stated) | inactive | 
70 | O=C(c1cc(Cl)ccc1F)N1CCN(c2cc(C(F)(F)F)ncn2)CC1 | inactive | 
71 | CN1c2cc(C(=O)NCc3ccccc3Br)ccc2C(=O)N2CCCCC21 (configuration not stated) | inactive | 
72 | COc1ccc(C(=O)N2CC[C@@H](CC(=O)O)[C@@H](CCN3C[C@@H]4C[C@H](C3)c3cccc(=O)n3C4)C2)cc1 | inactive | 
73 | CN1CCOC[C@H]2CCN(C(=O)c3ccsc3)C[C@H]21 | inactive | 
74 | COc1ccc(CC(=O)NC2CCN(Cc3ccc(-c4ccccc4OC)cc3)C2)cc1 (configuration not stated) | inactive | 
75 | CC(=O)N1C[C@@H]2CCCN3CCC[C@@H]([C@H]23)[C@H]1CCCC(=O)N1CCN(C2CCN(C)CC2)CC1 | inactive | 

Row | SMILES | Potency | activity change, negative = inhibition
76 | CCC(=O)N1CCCC(Cc2ncc(C)n2C(C)C)C1 (configuration not stated) | inactive | 
77 | CC1=C(C(=O)OC(C)(C)C)C(c2ccccc2F)N2C(CC(=O)N3CCCC3)=CSC2=N1 (configuration not stated) | inactive | 
78 | Cc1ccc(NC(=O)C2CCc3nnc(C4CCN(C(=O)NC(C)(C)C)CC4)n32)cc1 (configuration not stated) | inactive | 
79 | CC(C)c1noc(-c2cn(C3CCN(C(=O)c4cccc(C#N)c4)C3)nn2)n1 (configuration not stated) | inactive | 
80 | CC(=O)/C(C)=N/O | 20 µM (active) | 
81 | CN1CCC(N2CCC[C@H]2c2nc(-c3ccc(OC4CCCCC4)nc3)no2)CC1 | inactive | 
82 | CC(=O)c1ccc(NC(=O)O[C@@H]2CO[C@H]3[C@@H]2OC[C@@H]3Nc2nccc(-c3ccco3)n2)cc1 | inactive | 
83 | O=C1COCC2(CN(c3ccc(C(F)(F)F)cn3)C2)CN1c1cccnc1 | inactive | 
84 | CN1CCN(C(C)(CN)c2ccccn2)CC1 (configuration not stated) | inactive | 
85 | O=C(Cn1nc2c(cc1=O)CCCC2)NCCn1ccc2ccc(Cl)cc21 | inactive | 
86 | O=C(NCCc1ccccn1)C1CCCN(c2nc(-c3ccccc3)nc3c2CCC3)C1 (configuration not stated) | inactive | 
87 | CC(=O)Nc1ccc(C2(C(=O)NCc3ccc(Cl)cc3)CCC2)cc1 | inactive | 
88 | Cn1cc(CN2CCCN(C(=O)c3ccco3)CC2)c(-c2ccc(C3CCCCC3)cc2)n1 | inactive | 
89 | CN1CCN(C(=O)c2ccc(-c3nnc4ccc(NC(=O)C5CCC5)cn34)cc2)CC1 | inactive | 
90 | O=S(=O)(c1ccc(F)cc1)N1CCCC(Cc2noc(-c3ccccc3)n2)C1 (configuration not stated) | inactive | 
91 | O=C(CCc1nnn2c1CN(C(=O)NCc1ccc(F)cc1)CC2)N1CCOCC1 | inactive | 
92 | CNC(=O)c1ccccc1Nc1nc(Nc2ccc(N3CCOCC3)cc2OC)ncc1Cl | 10.9 µM (active) and 7.08 µM (active) | 
93 | CN(C)CCNC(=O)c1cccnc1OC1CCNCC1 | inactive | 
94 | O=C(C1CC=CCC1)N1CC(c2noc(C3CCCN3CC3CC3)n2)C1 (configuration not stated) | inactive | 
95 | CN(CC1CCOCC1)C(=O)Nc1ccc(Cl)cc1 | inactive | 
96 | CC(C)Cn1c(=O)c(C(=O)N2CCN([S+](=O)([O-])c3cccc(C(F)(F)F)c3)CC2)nc2cccnc21 | inactive | 
97 | COCCC1(NS(C)(=O)=O)CCN(S(=O)(=O)c2ccc3c(c2)OCCO3)CC1 | inactive | 
